Assay results taken from ChEMBL document CHEMBL4513216, “Probing the Open Global Health Chemical Diversity Library for Multistage-Active Starting Points for Next-Generation Antimalarials” (ACS Infect Dis, 2020).
Hit rate of the full screen: of about 65,000 compounds, about 2,100 (3.2%) showed an effect of 50% or more. The median lay at about -52%. The list comes from a sample in which strong results are over-represented; it also holds similar structures and randomly drawn compounds.

test system: Plasmodium falciparum; test: Screen against P. falciparum Asexual Blood Stage (ABS), at 5uM; format: functional, Dd2; settings: tested at 5 uM

SMILES	INHIBITION [%]
Cc1cc(CN2CCCC2Cn2cccn2)no1 (centres undefined)	-13.9
Cc1cc(C(=O)N2CCCC(n3cncn3)C2)no1 (centres undefined)	66.7
O=C1NCC2(CCCN(Cc3ccccc3F)C2)Oc2ccccc21 (centres undefined)	-20.4
COC(=O)c1cccc(S(=O)(=O)NCC(c2ccco2)N2CCCC2)c1 (centres undefined)	19.7
O=C(NC1CCC1)C1=NOC2(CCN(Cc3ccc(F)cc3)C2)C1 (centres undefined)	-11.6
Cc1ccnn1CCC(=O)N1C[C@@H]2CC[C@H]1CN(CC(=O)N(C)C)C2	-46.9
Cc1nnc(SCCCNc2cc(C3CC3)ncn2)s1	-39.6
O=C(CCc1ccsc1)N1CCCC(n2cncn2)C1 (centres undefined)	-152
NC(=O)c1ccc(C(=O)N2CCCCC2Cn2cccn2)s1 (centres undefined)	-33.2
CCc1nnc2n1CCN(Cc1ncc(-c3ccccc3)o1)C2	46.9
N[C@@H]1c2ccccc2C2(CCN(c3cccc(C(F)(F)F)n3)CC2)[C@H]1O	-35.9
CCc1nccn1-c1cccc(C2CCCN(C3CCCCC3)C2)n1 (centres undefined)	53.2
Cc1cnn(CC2CCCCN2C(=O)Cc2cn3ccsc3n2)c1 (centres undefined)	-120
COc1cn(CC(N)=O)c(CSc2nccc(C)n2)cc1=O	-34.1
Cc1cccc(C(C(=O)N(C)Cc2ccco2)N(C)C)c1 (centres undefined)	66.7
CCCn1nc2c(cc1=O)CN(Cc1nc(CCOC)no1)CC2	62.4
Cc1cc(C2CCCN(CC(=O)N3CCc4ccccc43)C2)n[nH]1 (centres undefined)	-81.5
CCN1CCO[C@]2(CCC[C@H]2COCc2csc(C)n2)C1	57.7
CN1CCCC2(CCN(S(=O)(=O)c3ccc(-c4cnco4)s3)C2)C1=O (centres undefined)	-16.8
CC(C)n1c(C2CCCN(CCS(C)(=O)=O)C2)nc2ccccc21 (centres undefined)	-69.9
COc1cccc(CC2CCCN2CCCO)c1 (centres undefined)	-8.85
Cc1nc(O)c2nnn(C[C@H]3CCCN3C(=O)c3ccccc3C)c2n1	-51
O=C1CC2(CCCNC2)C(=O)N1Cc1cccc(F)c1 (centres undefined)	-47.2

SMILES	INHIBITION [%]
O=C(N[C@]12CC1CN(C(=O)c1ccco1)C2)c1ccco1 (some centres undefined)	37.7
O=S(=O)(c1ccc(-c2cnco2)cc1)N1CCC2(CCCNC2)C1 (centres undefined)	47
c1cncc(-c2noc(CN3CCOC(Cn4cccn4)C3)n2)c1 (centres undefined)	10.9
Cc1cc(-c2nn(C)c(Cl)c2CN2Cc3ccccc3C(O)C2)no1 (centres undefined)	53.8
Cc1ccc(CN2CCN(C3CSCCSC3)CC2CCO)o1 (centres undefined)	-73.5
O=C(Cc1ccco1)N1CCC2(CCOCC2COCC2CC2)CC1 (centres undefined)	-30.9
COc1c(CNC2CCCOc3ccc(F)cc32)c(C(C)C)nn1C (centres undefined)	38.8
COCC(=O)N1CCC2(CC1)CC(COC)N(Cc1ccccn1)C2 (centres undefined)	-56
COc1ccc(CN2CCOC(CCc3ccnc(N)c3)C2)cc1 (centres undefined)	38.1
Cc1cc(C[C@@H]2CCC[C@H]2NCc2ccccc2F)on1	-4.92
COCCN1CC[C@H](OC)[C@@H]1Cc1ccccc1	62.8
COc1ccc(C)cc1C(=O)NC(CC(=O)O)c1cccs1 (centres undefined)	-134
Cc1oc(-c2ccccc2)nc1CN1CCC(c2ccnn2C)CC1	-18.9
N#Cc1ccsc1NC(=O)CN1CCOC(Cn2cccn2)C1 (centres undefined)	-49.6
C[C@@H]1CN(CCC(=O)N(C)Cc2ccccc2)CC[C@@]1(O)C1CCC1	22.8
Cc1cnc(CN(Cc2cccc(O)c2)CC2CC2)cn1	-23.7
c1ccc(Cc2nc(CNC3CCC4(CCNCC4)CC3)no2)cc1	39.2
Cc1ccc(OCC(O)CN2CCC(Cn3cc(C)cn3)CC2)cc1 (centres undefined)	-93.6
Cn1cc(NC(=O)N2CCCC2c2cccnc2)ccc1=O (centres undefined)	-8.15
CC(C)(CNC(=O)COc1cccc(F)c1)C(N)=O	60.6
Cc1csc(Nc2cc(C3CN(C(C)C)C3)nc(C)n2)n1	-3.32
Cc1ccc(OC2(C(=O)NC(C)c3csc(C)n3)CCNCC2)cc1 (centres undefined)	11.3
CN(C)C(=O)CN1C(=O)CCC12CCN(Cc1ccc(F)cc1)CC2	-99.9

SMILES	INHIBITION [%]
c1coc(CN2CCC3(CCOCC3COCC3CC3)CC2)c1 (centres undefined)	62.3
COC1(CNC(=O)NCCOc2ccccc2)CCSC1 (centres undefined)	-45.4
CC(=O)Cn1c(C)cc(=O)c2cc(F)ccc21	-152
NC(=O)c1cc2c(nc1Oc1cccc(CN3CCCC3)c1F)CCC2	-10.3
CC(C)OCc1ccc(CNc2cncc(-n3cccn3)n2)cc1	-83.1
Fc1ccc(C(NCc2nnc(-c3ccco3)o2)C2CCC2)cc1 (centres undefined)	-32.2
Cc1nc(CN2CCCC(CCc3ccccc3C)C2)c[nH]1 (centres undefined)	14.6
COc1ccc(-c2cc(CNc3ncnc4c3CCNCC4)no2)cc1	16
Cc1ccsc1CNCCCOc1ccccn1	54.4
Cc1ccc(NC(=O)Cn2ncc(SCC(N)=O)c(Cl)c2=O)c(F)c1	-57.4
CCC(CO)N(Cc1ccsc1)Cc1cccc(O)c1 (centres undefined)	67.6
COc1ccc2c(c1)C(NCCc1ccccn1)CCCO2 (centres undefined)	57.6
CN(C)c1ccc(C(=O)N(CCO)CC2CC2)c(F)c1	-93.3
O=C(CCC(F)(F)F)N1CCCC2(CCC(=O)N(CC3CC3)C2)C1 (centres undefined)	-7.69
CC(O)(CN1CCC2(CC1)OCCO2)c1cccc(C(F)(F)F)c1 (centres undefined)	-7.98
CC(=O)N[C@H]1CN(S(=O)(=O)N(C)Cc2ccccc2)C[C@@H]1C1CC1	-59.7
Cc1cc(C)c(CNC(=O)CCC2CCCO2)c(=O)[nH]1 (centres undefined)	53.2
Cc1nn(C)c2c(N3CCN(C(=O)C4CCCO4)CC3)ncnc12 (centres undefined)	9.5
Cc1cc(F)ccc1CN1CCCC2(C1)OCCO2	-67.8
NC(CC1CCCC1)c1ccccc1 (centres undefined)	66.7
CCn1ccnc1CN1CCCN(C(=O)COC2CCCCC2)CC1	-84.3
CCOCC1CN(C(=O)c2cccn2C)Cc2cnn(CC3CC3)c21 (centres undefined)	57.8
CCOCC1CN(C(=O)C2=CCCC2)Cc2cnn(C)c21 (centres undefined)	-16.8
